Our source for the growth values is PubChem BioAssay (NCI).

This is part of a sample that, as a whole, favours compounds with a hit. Of some 83,000 tested, about 20% had one in any assay.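 Assay: single dose, 48 h. Readout: percent growth (0 = no net growth; negative = cell death). Active: <10.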 A number with no mark means an inactive call. The source made the active and inactive calls.

Among the test systems are SR leukemia; RPMI-8226 leukemia; OVCAR-8 ovarian; OVCAR-5 ovarian; OVCAR-4 ovarian; SK-OV-3 ovarian; IGROV1 ovarian; OVCAR-3 ovarian; HS 578T breast; NCI/ADR-RES ovarian; T-47D breast; BT-549 breast; MDA-MB-435 melanoma; SW-620 colon; MCF7 breast; HCT-116 colon; HCC-2998 colon; KM12 colon.
What all share (assay): NCI-60 one-dose screen, 48 h (100 = growth as untreated, 0 = no growth, -100 = all killed)
What all share (conditions): 10 µM

On to `c1ccc(CNc2nc(Nc3ccc(-c4nc5ccccc5[nH]4)cc3)c3cn[nH]c3n2)cc1`, for which the growth is -13.8% (active) with SR leukemia; 2.15% (active) with RPMI-8226 leukemia; -12.5% (active) with OVCAR-8 ovarian; 41.1% in the assay with OVCAR-5 ovarian; 25.7% in the assay with OVCAR-4 ovarian; 10.8% in the assay on SK-OV-3 ovarian. In addition, the growth with IGROV1 ovarian is 36.2%; in the assay on OVCAR-3 ovarian, -38.1% (active); in the assay with HS 578T breast, -6.55% (active); in the assay with NCI/ADR-RES ovarian, 6.33% (active); in the assay on T-47D breast, -30.6% (active); in the assay with BT-549 breast it was -24.8% (active). Further, the growth was -6.74% (active) with MDA-MB-435 melanoma; 7.33% (active) in the assay with SW-620 colon; 1.71% (active) in the assay on MCF7 breast; -54.5% (active) in the assay on HCT-116 colon; -5.53% (active) in the assay on HCC-2998 colon; 9.4% (active) with KM12 colon.

`CCCCCCCCCCCCCC[n+]1ccc(C)cc1`: the growth with SR leukemia is -38.2% (active); in the assay with RPMI-8226 leukemia it was -29.7% (active); in the assay with OVCAR-8 ovarian it was -19.1% (active); in the assay on OVCAR-5 ovarian, 3.81% (active); with OVCAR-4 ovarian, 7.84% (active); in the assay on SK-OV-3 ovarian, -24.2% (active). Also, the growth with IGROV1 ovarian was -79.5% (active); in the assay with OVCAR-3 ovarian, -57.2% (active); in the assay on HS 578T breast, -22.6% (active); with NCI/ADR-RES ovarian, 66.6%; in the assay with T-47D breast it was 12.4%; in the assay with BT-549 breast it was -45% (active). The growth in the assay on MDA-MB-435 melanoma was -64.8% (active); in the assay with SW-620 colon, -3.73% (active); in the assay with MCF7 breast, 0.934% (active); with HCT-116 colon, 0.372% (active); in the assay on HCC-2998 colon it was -69.7% (active); in the assay on KM12 colon, -97.9% (active).

`CCSc1nc2c([nH]1)c(=O)n(C)c(=S)n2C`: the growth in the assay on SR leukemia is 118%; in the assay on RPMI-8226 leukemia, 112%; in the assay with OVCAR-8 ovarian, 108%; in the assay with OVCAR-5 ovarian, 99.1%; in the assay on OVCAR-4 ovarian it was 114%; in the assay with SK-OV-3 ovarian, 103%. Also, the growth in the assay on IGROV1 ovarian is 116%; in the assay with OVCAR-3 ovarian it was 112%; in the assay with HS 578T breast, 115%; in the assay on NCI/ADR-RES ovarian it was 105%; in the assay on T-47D breast it was 99.6%; in the assay on BT-549 breast, 118%. Also, the growth is 109% in the assay with MDA-MB-435 melanoma; 102% with SW-620 colon; 113% in the assay on MCF7 breast; 114% in the assay with HCT-116 colon; 106% with HCC-2998 colon; 103% with KM12 colon.

As for `C[n+]1c(/C=C/c2c[nH]c3ccccc23)ccc2ccccc21`, the growth in the assay with SR leukemia is 18.2%; with RPMI-8226 leukemia, 40.7%; with OVCAR-8 ovarian, 39.7%; with OVCAR-5 ovarian, 75.6%; in the assay on OVCAR-4 ovarian, 54.8%; in the assay on SK-OV-3 ovarian it was 64.6%. For the same compound, the growth in the assay on IGROV1 ovarian was 72.4%; in the assay with OVCAR-3 ovarian, 68.1%; in the assay on HS 578T breast, 103%; in the assay with NCI/ADR-RES ovarian it was 100%; with T-47D breast it was 12.1%; in the assay with BT-549 breast it was 94.7%. The growth is 60.3% in the assay with MDA-MB-435 melanoma; 48.8% in the assay with SW-620 colon; 19.4% in the assay with MCF7 breast; 31% with HCT-116 colon; 75.6% in the assay with HCC-2998 colon; 38.9% in the assay with KM12 colon.

Consider `CCn1nc(-c2ccc(C(=O)OC)cc2)nc2c(=O)n(C)c(=O)nc1-2`, for which the growth with SR leukemia is 7.67% (active); in the assay with RPMI-8226 leukemia it was 61.2%; with OVCAR-8 ovarian, 45.8%; with OVCAR-5 ovarian, 105%; in the assay on OVCAR-4 ovarian, 14.1%; in the assay on SK-OV-3 ovarian, 9.16% (active). The growth with IGROV1 ovarian was 87.4%; in the assay with OVCAR-3 ovarian, 25.7%; in the assay on HS 578T breast it was 35.6%; in the assay with NCI/ADR-RES ovarian, 70%; with T-47D breast, 84.1%; with BT-549 breast it was 98.2%. Moreover, the growth in the assay with MDA-MB-435 melanoma is 64.1%; in the assay with SW-620 colon it was 97.7%; in the assay with MCF7 breast, 80%; in the assay with HCT-116 colon, 51.5%; in the assay with HCC-2998 colon, 116%; in the assay on KM12 colon it was 80.4%.

Regarding `Nc1c(C(=O)NC2CCCCC2)sc2nc3c(cc12)C(=O)CCC3`, the growth in the assay with SR leukemia is 78.7%; with RPMI-8226 leukemia, 100%; in the assay with OVCAR-8 ovarian, 101%; in the assay on OVCAR-5 ovarian, 114%; in the assay with OVCAR-4 ovarian, 105%; in the assay on SK-OV-3 ovarian it was 120%. The growth was 116% with IGROV1 ovarian; 112% in the assay with OVCAR-3 ovarian; 102% with HS 578T breast; 102% with NCI/ADR-RES ovarian; 94.2% in the assay with T-47D breast; 95.4% in the assay with BT-549 breast. The growth in the assay with MDA-MB-435 melanoma is 54.7%; in the assay on SW-620 colon, 98.8%; in the assay on MCF7 breast, 83.2%; in the assay with HCT-116 colon it was 102%; in the assay with HCC-2998 colon, 121%; with KM12 colon, 91.8%.

Turning to `COC(=O)c1c(C)nc(Nc2nc3ccccc3s2)nc1-c1ccc(Cl)cc1Cl`, the growth was 99.4% with SR leukemia; 96.2% with RPMI-8226 leukemia; 103% with OVCAR-8 ovarian; 113% with OVCAR-5 ovarian; 91.6% in the assay with OVCAR-4 ovarian; 102% with SK-OV-3 ovarian. For the same compound, the growth with IGROV1 ovarian was 124%; in the assay on OVCAR-3 ovarian, 92.2%; with HS 578T breast, 108%; in the assay on NCI/ADR-RES ovarian, 104%; in the assay with T-47D breast it was 105%; with BT-549 breast it was 101%. The growth is 111% in the assay with MDA-MB-435 melanoma; 104% with SW-620 colon; 78.5% with MCF7 breast; 98.4% in the assay with HCT-116 colon; 108% in the assay on HCC-2998 colon; 103% with KM12 colon.

`COc1ccccc1Cn1cc2c(c1-c1ccccc1)CCc1cnoc1-2`: the growth with SR leukemia is 26.3%; in the assay on RPMI-8226 leukemia, 38.8%; with OVCAR-8 ovarian, 56%; in the assay on OVCAR-5 ovarian, 77.2%; in the assay with OVCAR-4 ovarian, 61.4%; in the assay on SK-OV-3 ovarian it was 19.1%. For the same compound, the growth was 44.8% with IGROV1 ovarian; 6.99% (active) in the assay with OVCAR-3 ovarian; 9.97% (active) in the assay on HS 578T breast; 21.3% in the assay with NCI/ADR-RES ovarian; 29.4% in the assay with T-47D breast; 46.9% in the assay on BT-549 breast. Further, the growth in the assay with MDA-MB-435 melanoma was -21.3% (active); with SW-620 colon, 16.8%; with MCF7 breast, 19.3%; in the assay on HCT-116 colon it was 20.9%; in the assay with HCC-2998 colon, 81%; in the assay on KM12 colon it was 29.5%.

As to `COc1ccc2nc(C)cc(Nc3ccc(Cl)cc3)c2c1`, the growth was 113% in the assay with SR leukemia; 102% in the assay on RPMI-8226 leukemia; 101% in the assay with OVCAR-8 ovarian; 101% with OVCAR-5 ovarian; 90.5% with OVCAR-4 ovarian; 105% with SK-OV-3 ovarian. Also, the growth in the assay with IGROV1 ovarian is 98.2%; with OVCAR-3 ovarian, 105%; with HS 578T breast it was 112%; in the assay with NCI/ADR-RES ovarian, 102%; with T-47D breast, 102%; in the assay on BT-549 breast, 103%. Besides, the growth was 108% with MDA-MB-435 melanoma; 106% in the assay with SW-620 colon; 89% in the assay on MCF7 breast; 101% in the assay with HCT-116 colon; 107% in the assay with HCC-2998 colon; 107% in the assay on KM12 colon.
